# Several values for one entry are separate records, joined by “and”; a condition that tells them apart may be missing. Equal entries are not always repeated. Compounds without any hit were thinned out: in the full panel of roughly 83,000, 20% have a hit.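 Growth was measured after 48 h exposure to one concentration of compound in 96-well plates. Values under 10 count as active.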 Activity calls are given as the source filed them.
# Tested on: MCF7 breast
# Experiment: NCI-60 one-dose screen, 48 h (100 = growth as untreated, 0 = no growth, -100 = all killed)
# Conditions: 10 µM unless noted
row,SMILES,growth
1,N#CC1C(=O)N(c2ccccc2)NC12OC(=O)c1ccncc12 (stereo not drawn),85.8% [20 µM] (inactive) and 87.1% [20 µM] (inactive)
2,Cc1ccc(NC(=S)C#N)c(C)c1,48.6% [100 µM] (inactive) and -77.7% [100 µM] (active)
3,CC(C)(C)O/N=C/c1cc(NC(=S)c2ccsc2)ccc1Cl,-74.5% [100 µM] (active) and -71.7% [100 µM] (active)
4,COc1cc(CC2c3cc(OC)c(OC)cc3CCN2C)c(Oc2cc3c(cc2OC)-c2c(O)c(OC)cc4c2C(C3)N(C)CC4)cc1OC (stereo not drawn),20.4% [100 µM] (inactive) and -77.4% [100 µM] (active)
5,CCC/C(Cl)=N\OC(=O)Nc1ccc(F)cc1,-78.4% [100 µM] (active) and -69.5% [100 µM] (active)
6,CC12NC(=C(C#N)C#N)C(C#N)=C3NC(N)=C(C#N)C(=C31)Oc1ccccc12 (stereo not drawn),17.3% [100 µM] (inactive) and -45.9% [100 µM] (active)
7,CC(=O)OC(C)c1cc2c(s1)C(=O)c1ccsc1C2=O (stereo not drawn),-61.2% [100 µM] (active) and -98.9% [100 µM] (active)
8,O=[N+]([O-])c1cccc(-c2ncnc(-c3cccc([N+](=O)[O-])c3)n2)c1,55.1% [100 µM] (inactive) and 68.9% [100 µM] (inactive)

# Source: PubChem BioAssay (NCI)
